PNC inhibitor: blocks assembly of the perinucleolar compartment; 3.1% of 140,000 active; activity change (PNC), negative = inhibition, % at 10 µM; PC3M PTB-GFP, PNC prevalence imaging, 16 h; stronger effect = lower value; AID 2417;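 active means readout at or below -70, meaning at least 70% loss of cells showing the perinucleolar compartment, a nuclear body marking cancer cells; inconclusive means readout between -30 and a set limit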;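 further: plate controls were DMSO wells for no effect and camptothecin positive control wells for full effect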
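Compounds are pinned in duplicate onto adhered PC3M cells stably expressing GFP-tagged PTB and incubated 16 h at 37 C. Cells are then fixed, nuclei stained with Hoechst, and PNC-positive cells counted.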
HttQ103 aggreg: mutant huntingtin aggregation inhibition; PC12 HttQ103-GFP aggregates, Acumen cytometry, 40 h; Potency, µM (highest dose often 46.1 µM), without a hit: at the top dose activity change, negative = inhibition, actives largely listed as inhibitors; 1.1% of 220,000 active; AID 1688; further: potency means the concentration at half of the fitted maximal effect; on the % scale 0 is the no-effect control and ±100 the full control effect; nearly all actives have a fitted effect of over 60% in size
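PC12/HTTQ103-GFP, ecdysone-inducible; teb 100 nM; cpd qHTS titration; GFP aggregates read on laser cytometer, Ex 488/Em 500-530 nm.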
HTT ATP protect: Huntington cell model cytoprotection by ATP luminescence; 0.14% of 230,000 active; Potency, µM (highest dose often 56.4 µM), for the others: cytoprotection (ATP increase), most hits filed as activators; PC12 HTT-Q103 induced, cytoprotection, ATP luminescence, 40 h; further: potency means the concentration at half of the fitted maximal effect; % of control where 0% means no effect; nearly all actives have a fitted effect of over 45% in size
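PC12 cells stably carrying ecdysone-inducible Htt exon 1 (Q103)–GFP were induced with 100 nM tebufenozide (final) alongside library compounds in a dose series. Cytoprotection was scored as retained ATP by ATPlite luminescence.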
* = called active by the depositor; ? = inconclusive; . = not tested or not shown; [ ] = remark or other dose. This excerpt belongs to a sample that is enriched for hits. Unless noted, the call rests on the fitted dose curve; in most records, active means well fitted curve in the direction sought with a large enough effect; inconclusive means small, poorly fitted or top-dose-only effect, or another doubt; inactive means no such curve, though single readings can be large; an effect the other way counts as inactive or inconclusive.

SMILES	PNC inhibitor	HttQ103 aggreg	HTT ATP protect
Cc1ccc(-c2noc(CN(C(=O)Cc3ccccc3)C(C)C)n2)cc1	-81*	0%	13%
COc1cccc(C2=CC(c3cccc(OC)c3OC(F)F)n3nnnc3N2)c1 (centres undefined)	19	-11%	-10%[10 µM]
CCN(CC)c1ccc(NC2CC(=O)N(CCc3ccc(OC)cc3)C2=O)cc1 (centres undefined)	.	31%[9.22 µM]	23%[10 µM]
CCCCCCCCCCCCCCCC(N)=O	.	.	-33%
COc1ccc(CNc2ncnc3cc(Cl)ccc23)cc1	.	14µM*	-24%
COc1ccccc1CN(C)CC(=O)Nc1ccccc1-c1ccccc1	.	-27%	-36%
O=C(NCc1ccco1)c1c(O)c2cccc3c2n(c1=O)CCC3	19	-19%	-27%
COCCN(C(=O)CNC(=O)c1cccs1)C(C(=O)NC1CCCC1)c1cccs1 (centres undefined)	-23	20%	-9%[10 µM]
Cc1c(-c2nc(N)nc(C3CC3)c2C)nc(N)nc1C1CC1	.	.	6%[10 µM]
Nc1nnc(-c2ccc(Cl)cc2)s1	48	7%	-6%
COc1ccccc1OCC(=O)c1[nH]c(C)c(C(C)=O)c1C	22	?	-26%
CC(=O)c1cccc(NC(=O)COc2cc3oc(=O)c(CC(C)O)c(C)c3cc2Cl)c1 (centres undefined)	-9	3.5µM*	14%[10 µM]
COCC(=O)Nc1ccccc1-c1ccccc1	.	-3%	.
CC(=O)NC(=S)Nc1cccc(S(=O)(=O)NC2=NCCC2)c1	30	2%	-14%[10 µM]
N/C(=N\NC(=O)c1sccc1OCc1ccc(Cl)cc1Cl)c1ccccn1	.	1.8µM*	-11%
CC1=CCC(COC(=O)Nc2ccccc2)CC1 (centres undefined)	-9	-31%	-15%
CCOC(=O)/C(=C\c1ccccc1)C(=O)c1cc(C(C)=O)c(Nc2ccccc2)s1	7	-88%	-93%
C(=N\Nc1nc2ccccc2[nH]1)/c1ccccn1	.	7.1µM*	-199%
COc1ccccc1OCC(=O)Nc1ccc2c(c1)n(C)c(=O)n2C	.	-18%	-57%
Cc1ccc(C)c(NC(=O)c2cc(-c3cccnc3)nc3ccccc23)c1	.	-13%	-1%[10 µM]
CCO[C@@H]1OC(C(=O)O)=C[C@H](c2ccc(C(F)(F)F)cc2)[C@H]1CCCO	.	-6%[9.22 µM]	3%[10 µM]
COc1ccc(C(C[N+](=O)[O-])C2(c3ccc(OC)c(OC)c3)C(=O)c3ccccc3C2=O)cc1 (centres undefined)	-24	?	-10%[10 µM]
CSCCC(Nc1ncnc2ccc(Br)cc12)C(=O)O (centres undefined)	15	-8%	-15%[10 µM]
CC1c2ccccc2CN1CC1=NCCN1 (centres undefined)	.	.	-36%
CCOc1cc(/C=N/Nc2nc(N3CCCCC3)nc(N3CCCCC3)n2)ccc1OC(=O)c1ccco1	.	-28%	-25%
SMILES	PNC inhibitor	HttQ103 aggreg	HTT ATP protect
CCOC(=O)CS(=O)(=O)c1ccc2ccccc2c1	5	-18%	16%
CSc1nc(C)[nH]c(=O)c1C#N	.	9%[9.22 µM]	8%[10 µM]
COC(C(=O)Nc1ccccc1F)c1ccccc1 (centres undefined)	0	-5%	17%
CCCN1CC=C2C(C#N)=C(N)C(C#N)(C#N)C(c3cccc(OC)c3OC)C2C1 (centres undefined)	-95*	?	23%[10 µM]
O=C(CSc1nc2ccccc2c(=O)n1CCCO)NCc1ccccc1	11	13%	-38%
COc1cc(/C=N/Nc2snc(SC)c2C#N)cc(OC)c1OC	-105*	-12%	-58%
O=C(Nc1cccnc1)c1cccc(S(=O)(=O)N2CCCCC2)c1	.	-13%[9.22 µM]	-3%[10 µM]
COc1cccc(NC(=O)C(Cc2ccccc2)NC(=O)C2CCC(C)CC2)c1 (centres undefined)	-119*	9%	-3%[10 µM]
COc1cc(CC(=O)Nc2ccc(Cl)c(C(F)(F)F)c2)cc(OC)c1OC	-15	10µM*	22%[10 µM]
O=C(Nc1cccc(S(=O)(=O)N2CCCCC2)c1)c1ccccc1NS(=O)(=O)c1ccc(F)cc1	-4	29%	17%[1.9 µM]
S=c1[nH]ncn1/N=C/c1ccc(N2CCOCC2)cc1	39	6%	-94%
Cc1cc2ccccn2c1C(=O)c1ccncc1	48	-7%	5%[10 µM]
Cc1cc(Nc2ccccc2C(=O)O)nc2nc3ccccc3c(=O)n12	-90*	-6%	21%[10 µM]
Cc1ccc(-c2cn(-c3ccccc3)c(SCC(=O)NC3CCS(=O)(=O)C3)n2)cc1C (centres undefined)	-83*	17%	.
Cc1ccc(C(=O)N/C(=C\c2ccc(F)cc2)C(=O)NCc2ccncc2)cc1	-119*	-30%	20%[10 µM]
CC(=O)Nc1cccc(OCC(=O)NS(=O)(=O)c2ccc(C)cc2)c1	17	5%	-13%[0.074 µM]
CCC(C)(C)n1nnnc1C(c1ccc2ncccc2c1)N1CCN(c2ccc(O)cc2)CC1 (centres undefined)	.	-7%[9.22 µM]	-9%[10 µM]
CCN(CC(O)Cn1c2ccccc2c2ccccc21)S(=O)(=O)c1ccc(F)cc1 (centres undefined)	7	7%[9.22 µM]	-21%
Cc1ccc(OCc2nnc(SCC(=O)N3CCOCC3)n2C)cc1	-107*	4%	13µM*
Cc1occc1-c1nnc(SCC(=O)N2CCOCC2)n1CCc1ccccc1	-19	6%	11%[10 µM]
O=C(NC(=S)NCCSc1ccccc1)c1cccnc1	-95*	-2%	0%[10 µM]
COc1ccc(Br)cc1/C(C)=N/NC1=NCCN1	-17	?	2%
Cc1nn(C)c(=O)n1-c1ccc(OCc2ccccc2)cc1	0	-11%	5%[10 µM]
CCCOC(=O)CSc1nnc(-c2ccc(Cl)cc2Cl)o1	29	8%[9.22 µM]	-1%
O=C(Cn1cc(C(=O)c2ccco2)c2ccccc21)Nc1ccccc1F	.	24%[9.22 µM]	29%[10 µM]
SMILES	PNC inhibitor	HttQ103 aggreg	HTT ATP protect
CCCn1nnc(NC(=O)c2cc(Br)cc(Br)c2OC)n1	-119*	31%	10%
CCOC(=O)N1CCN(c2cc3[nH]c(=S)[nH]c3cc2F)CC1	-91*	8%	-1%[0.074 µM]
CC(/C=N/NC(=O)c1c(Br)cnn1C)=C\c1ccccc1	?	-4%	2%[10 µM]
CCc1cccc2c(C(=O)CSc3nncn3-c3ccc(OC)cc3)c[nH]c12	-104*	2%	-10%[10 µM]
Cc1ccc(-c2nnn(CC(=O)NCc3ccccc3)n2)c(-n2cnnn2)c1	-7	-3%	9%[10 µM]
COc1ccc(CC(C)N2CCN(c3ccccc3OC)CC2)cc1OC (centres undefined)	56	-9%	-15%
CCCCOc1ncnc2c1[nH]c1ccc(OC)cc12	-10	5%	-27%
Cc1cccc(C)c1NC(=O)NC1CC2CCC(C1)N2Cc1cccs1 (centres undefined)	-83*	-8%	6%[10 µM]
O=C(Nc1ccccc1)c1cc2ccccc2c(=O)s1	?	11µM*	.
CC1(C)CC(=O)C=C(NNC(=O)c2cccnc2)C1	.	0%[9.22 µM]	4%[10 µM]
CS(=O)(=O)N(CC(=O)NCc1ccco1)c1ccc(Cl)cc1Cl	.	11%	-7%
COC(=O)c1cccc(C(=O)N2CCCC(C(=O)c3cc(F)ccc3F)C2)c1 (centres undefined)	.	17%[9.22 µM]	7%[10 µM]
O=S(=O)(c1cccc(-c2nnco2)c1)N1CCCC1	-107*	-10%	-27%[10 µM]
Cc1cccc(CSc2ncnc3ccccc23)c1	.	-26%	-9%

Screening data from PubChem BioAssay.
